Assay results as given in PubChem BioAssay.
Unmarked numbers belong to inactive results. How the calls were made is not given here.

target: Pantothenate synthetase (Mycobacterium tuberculosis (strain ATCC 25618 / H37Rv)) (UniProt P9WIL5); test: Coupled enzyme confirmation of inhibitors against recombinant Mtb PanC (AID 375); conditions: coupled enzyme assay; at 10 µM, hits give high values;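 further: 0% = full reaction with vehicle and 100% = no enzyme background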
Sequence (P9WIL5 whole entry, looked up): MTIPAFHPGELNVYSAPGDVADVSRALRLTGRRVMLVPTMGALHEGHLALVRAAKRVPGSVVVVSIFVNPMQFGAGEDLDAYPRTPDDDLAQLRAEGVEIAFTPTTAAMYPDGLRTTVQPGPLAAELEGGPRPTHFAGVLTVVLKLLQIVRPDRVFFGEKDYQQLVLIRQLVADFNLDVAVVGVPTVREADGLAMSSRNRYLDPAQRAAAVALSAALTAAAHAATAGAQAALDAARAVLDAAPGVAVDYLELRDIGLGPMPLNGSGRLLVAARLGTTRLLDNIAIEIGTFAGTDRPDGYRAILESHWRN

Row | Structure (SMILES) | inhibition
1 | CC(C)(C)NC[C@H](O)COc1nsnc1N1CCOCC1 | 2%
2 | Cc1ccc(S(=O)(=O)N(CC(=O)N2CCC(C(N)=O)CC2)Cc2ccc(F)cc2)cc1 | 0%
3 | Cn1c2ccccc2c2ncn(CCCN3CCOCC3)c(=O)c21 | 0%
4 | CCOC(=O)C(C)Sc1nc2c(cnn2-c2ccc(C)cc2)c(=O)[nH]1 (stereo not given) | 5%
5 | COc1ccccc1N1CCN(C(=O)c2ccc(S(=O)(=O)N3CCCCCC3)cc2)CC1 | 2%
6 | CC(C)(C)C1CCc2[nH]nc(C(=O)O)c2C1 (stereo not given) | 5%
7 | COC(=O)CN1C(=O)CC(C)(C)S(=O)c2ccccc21 (stereo not given) | 0%
8 | CC(Cc1ccc(O)c(O)c1)C(C)Cc1ccc(O)c(O)c1 (stereo not given) | 0%
9 | Nc1ccc(S(=O)(=O)c2cccc(N)c2)cc1 | 8%
10 | O=C(COC(=O)CCc1c[nH]c2ccccc12)NC1CCS(=O)(=O)C1 (stereo not given) | 3%
11 | O=C(OCc1nnc(-c2ccccc2)o1)c1ccc2ccccc2n1 | 1%
12 | O=C(CN1C(=O)COc2ccccc21)N(Cc1cccnc1)Cc1ccccc1F | 0%
13 | CC(=O)c1cccc(NS(=O)(=O)c2ccc3c(c2)oc(=O)n3C)c1 | 0%
14 | CCOC(=O)/C=C1\SCC(=O)N1Cc1nnc(-c2ccccc2Br)o1 | 0%
15 | CCCCCC1NC(=O)NC1CCCCCC(=O)O (stereo not given) | 0%
16 | CCOC(=O)c1ccc(N2C(=O)CC(N3CCN(C/C=C/c4ccccc4)CC3)C2=O)cc1 (stereo not given) | 2%
17 | CN(C(=O)C1CCCO1)c1nnc(-c2ccncc2)s1 (stereo not given) | 1%
18 | CCOC(=O)c1c(N)c(C#N)nn1-c1ccccc1C(=O)OC | 0%
19 | CCCn1c(SCC(=O)N2CCN(c3ccccc3)CC2)nc2ccccc2c1=O | 0%
20 | COc1cc(C(=O)Nc2nc(-c3cccs3)cs2)cc(OC)c1OC | 0%

Row | Structure (SMILES) | inhibition
21 | CN1C(=S)SC(C)(NO)C1(C)C (stereo not given) | 0%
22 | Cc1ccc(-n2c3c(cc(C(=O)O)c2=O)C(=O)CC(C)(C)C3)cc1 | 3%
23 | COc1ccccc1C1C(C#N)=C(N)Oc2cc(C)n(Cc3ccccn3)c(=O)c21 (stereo not given) | 1%
24 | CCCSC1=C(C#N)C(c2cc(OC)ccc2OC)CC(=O)N1 (stereo not given) | 14%
25 | CSc1cccc(NC(=O)CN(C)S(=O)(=O)c2ccccc2)c1 | 0%
26 | CCC(=O)N1C(=O)CCN(C(C)=O)c2ccccc21 | 0%
27 | CC1CN(Cc2nc3c(c(=O)[nH]c(=O)n3C)n2CC(N)=O)CC(C)O1 (stereo not given) | 4%
28 | Cc1ccccc1CS(=O)(=O)Cc1ccc(C(=O)NCCCN2CCOCC2)o1 | 0%
29 | Cn1c(Cc2ccccc2)nnc1SCC(=O)c1ccc(Br)s1 | 0%
30 | O=C(Cc1ccccc1)Nc1ccc(CN2CCOCC2)cc1 | 0%
31 | O=C(c1cc(S(=O)(=O)N2CCOCC2)ccc1F)N1CCCc2ccccc21 | 1%
32 | O=S1(=O)Nc2c(ccc3cccnc23)-c2ccccc21 | 0%
33 | Cc1ccc2cc3cc(C(=O)NCCN4CCOCC4)oc3nc2c1 | 4%
34 | Cc1noc(C)c1S(=O)(=O)Nc1c(C)n(C)n(-c2ccccc2)c1=O | 5%
35 | CCOC(=O)c1ccc(N2C(=O)CC(N(C)CCc3ccc(OC)c(OC)c3)C2=O)cc1 (stereo not given) | 2%
36 | CCOc1ccc(N(CC(=O)NCc2ccco2)S(=O)(=O)c2ccc(OC)c(OC)c2)cc1 | 0%
37 | Nn1cc(-c2ccccc2)nc1SCC(=O)N1CCN(S(=O)(=O)c2ccccc2)CC1 | 0%
38 | Cc1cccc(N(C)C(=O)c2cc3cc4ccc(C)cc4nc3o2)c1 | 0%
39 | Cn1cnnc1SCC(=O)Nc1sc2c(c1C#N)CCCCC2 | 1%
40 | COc1ccc(-n2c(Cc3cccn3C)nnc2SCC(=O)Nc2cccc(C)c2C)cc1 | 0%
